# For part of these data: Potency and affinity values are given separately. Calls of active or inactive are those of the source.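 How the source made its calls, unless noted: active means primary screen inhibitor hit that blocks the TRPC4 channel at some tested dose, yielding a dose curve; inactive means the rest.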
# Legend:
# [1] = tested on: TRPC4 beta (transient receptor potential cation channel C4), mouse; assay: activators of mouse TRPC4 channel, confirmation, cell-based, Fluo4 calcium, HEK293 TRPC4beta/mu-opioid, duplicates, 10 µM (AID 2426;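 active means fluorescence ratio normalized to control raised more than 50% in primary screen plus both repeat runs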;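 on activation: percent rise of integrated ratio over buffer wells lacking compound which define 0%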); settings: Fluo4 calcium fluorescence, at 10 µM; stronger effect = higher value
# [2] = tested on: transient receptor potential cation channel C4 beta (TRPC4), mouse; assay: activators of mouse TRPC4 channel, confirmation, cell-based, second round, Fluo4, HEK293 TRPC4beta/mu-opioid, 1 µM (AID 2461;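 active means primary screen active and over 50% activation in each of two duplicate runs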;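 on activation: 0% = wells without test compound as baseline of integrated fluorescence ratio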); settings: Fluo4 calcium fluorescence, at 1 µM; stronger effect = higher value
# [3] = tested on: TRPC4 (transient receptor potential cation channel C4 beta), mouse; assay: positive allosteric modulators of mouse TRPC4, confirmation, cell-based, second round, Fluo-4, HEK293 TRPC4beta/mu-opioid, 1 µM (AID 2554;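 active means primary screen hit whose fluorescence ratio, in both repeats, exceeds the weak agonist control mean by 3 SD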); settings: DAMGO EC20, Fluo-4 calcium flux, at 1 µM; stronger effect = higher value
# [4] = tested on: TRPC4 beta (transient receptor potential cation channel C4), mouse; assay: positive allosteric modulators of mouse TRPC4, confirmation, cell-based, Fluo-4, HEK293 TRPC4beta/mu-opioid (AID 2555;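 active means primary screen hit whose calcium fluorescence ratio, in both repeats, exceeds the weak agonist control mean by 3 SD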); settings: DAMGO EC20, Fluo-4 calcium flux, at 10 µM; stronger effect = higher value
# [5] = target: Short transient receptor potential channel 4 (Mus musculus) (UniProt Q9QUQ5); assay: inhibitors of mouse TRPC4 channel, confirmation, cell-based, Fluo4, HEK293 TRPC4beta/mu-opioid (AID 2636;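 active means calcium signal cut by more than 3 SD below the full-agonist control yet still positive, in both repeats and the earlier primary screen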); settings: DAMGO, Fluo4 calcium flux, at 10 µM; stronger effect = higher value
# [6] = target: Short transient receptor potential channel 4 (Mus musculus) (UniProt Q9QUQ5); assay: inhibitors of mouse TRPC4 channel, confirmation, cell-based, second round, Fluo4, HEK293 TRPC4beta/mu-opioid, 1 µM (AID 2637;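 active means calcium signal ratio cut to more than 3 SD under the fully stimulated control mean yet still positive, in both repeats and the primary screen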); settings: Fluo4 calcium flux, DAMGO, at 1 µM; stronger effect = higher value
# [7] = target: Short transient receptor potential channel 4 (Mus musculus) (UniProt Q9QUQ5); assay: TRPC4 positive allosteric modulators, dose response, cell-based, HEK293 TRPC4/mu-opioid, Fluo-4 calcium, EC20 DAMGO (AID 434941;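 active means earlier screen potentiator hit that boosts the TRPC4 ion channel at some dose, with a dose response; inactive means no potentiation, no dose response, or not a prior hit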;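 further: calcium entry triggered by an EC20 dose of DAMGO at the co-expressed mu-opioid receptor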)
# [8] = target: Short transient receptor potential channel 4 (Mus musculus) (UniProt Q9QUQ5); assay: mouse TRPC4 channel inhibitors, dose response, cell-based, HEK293 TRPC4/mu-opioid, Fluo-4 calcium (AID 434942)
# [9] = target: Short transient receptor potential channel 6 (Mus musculus) (UniProt Q61143); assay: inhibition of mouse TRPC6 channel, confirmation, selectivity assay for TRPC4 inhibitor project, cell-based, HEK293, membrane potential dye, duplicate (AID 434948;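 active means active in primary screen and both duplicates, each dropping signal beyond three positive-control SD with fluorescence still positive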); settings: HEK293 TRPC6, membrane potential dye fluorescence, at 10 µM, stimulated with maximal-effect acetylcholine; stronger effect = higher value
# [10] = target: Short transient receptor potential channel 6 (Mus musculus) (UniProt Q61143); assay: activation of mouse TRPC6 channel, confirmation, selectivity assay for TRPC4 activator project, cell-based, HEK293, membrane potential dye, duplicate (AID 434950;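 active means membrane potential signal rise above negative control mean plus 3 SD in both duplicates, also active in the earlier TRPC4 screen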;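 on activation: 0% = buffer only wells and 100% = acetylcholine maximal-effect wells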); settings: HEK293 TRPC6, membrane potential fluorescence, at 10 µM; stronger effect = higher value
# [11] = target: Short transient receptor potential channel 6 (Mus musculus) (UniProt Q61143); assay: TRPC6 potentiation by TRPC4 potentiator hits, confirmation, selectivity assay for TRPC4 potentiator project, HEK293 cells, membrane potential dye, duplicate (AID 434952;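 active means compound raising the membrane signal above positive-control mean plus 3 SD in both repeats, and a primary screen hit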); settings: HEK293 TRPC6, membrane potential dye fluorescence, at 10 µM, maximal acetylcholine added after compound; stronger effect = higher value
# [12] = target: Short transient receptor potential channel 4 (Mus musculus) (UniProt Q9QUQ5); assay: calcium flux activators in TRPC4/5HT1a cells, counter-screen for TRPC4 activator project, cell-based, second counter screen, HEK293 TRPC4/5HT1a, Fluo-4 (AID 434977;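 active means calcium signal rise above buffer-control mean plus 5 SD in both duplicates, and also a hit in the primary screen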;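 on activation: plate controls were assay buffer for no effect and maximal serotonin response for full effect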); settings: Fluo-4 calcium flux, at 10 µM; stronger effect = higher value
# [13] = calcium flux inhibitors in TRPC4/5HT1a cells, confirmation, counter-screen for TRPC4 inhibitor project, cell-based, second counter screen, HEK293 TRPC4/5HT1a, Fluo-4 (AID 434978;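 active means primary screen active whose calcium signal fell more than 3 SD beyond the full-serotonin control mean in both duplicate plates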;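 further: serotonin given first at submaximal then at maximal dose after compound preincubation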); settings: Fluo-4 calcium flux, at 10 µM, serotonin added to trigger calcium flux; stronger effect = higher value
# [14] = tested on: TRPC4 (mouse), co-expressed with 5HT1a in HEK293; assay: calcium flux potentiators in TRPC4/5HT1a cells, confirmation, counter-screen for TRPC4 potentiator project, cell-based, second counter screen, HEK293 TRPC4/5HT1a, Fluo-4 (AID 434979;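 active means signal rise over 3 SD above mean of control wells given weak agonist, in both repeats and first screen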); settings: Fluo-4 calcium flux, at 10 µM, serotonin added at its EC20 dose; stronger effect = higher value
# [15] = calcium flux activation in mu-opioid HEK293 cells, confirmation, counter-screen for TRPC4 activator project, cell-based, HEK293 mu-opioid receptor line (AID 449723;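 active means hit in primary screen, with calcium signal over 5 SD above buffer well mean in both duplicates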;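 further: counter screen cells carry the mu-opioid receptor alone and lack TRPC4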); settings: Fluo-4 calcium fluorescence, at 10 µM; stronger effect = higher value
# [16] = calcium flux enhancement in mu-opioid HEK293 cells, confirmation, counter-screen for TRPC4 allosteric potentiator project, cell-based, HEK293 mu-opioid receptor line (AID 449724;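 active means calcium signal rise more than 3 SD above the low-dose agonist control mean, in both duplicate plates and the primary screen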); settings: Fluo-4 calcium flux, at 10 µM, compound added before EC20 DAMGO stimulus; stronger effect = higher value
# Chain of Short transient receptor potential channel 6 (Mus musculus) (Q61143 whole entry, looked up): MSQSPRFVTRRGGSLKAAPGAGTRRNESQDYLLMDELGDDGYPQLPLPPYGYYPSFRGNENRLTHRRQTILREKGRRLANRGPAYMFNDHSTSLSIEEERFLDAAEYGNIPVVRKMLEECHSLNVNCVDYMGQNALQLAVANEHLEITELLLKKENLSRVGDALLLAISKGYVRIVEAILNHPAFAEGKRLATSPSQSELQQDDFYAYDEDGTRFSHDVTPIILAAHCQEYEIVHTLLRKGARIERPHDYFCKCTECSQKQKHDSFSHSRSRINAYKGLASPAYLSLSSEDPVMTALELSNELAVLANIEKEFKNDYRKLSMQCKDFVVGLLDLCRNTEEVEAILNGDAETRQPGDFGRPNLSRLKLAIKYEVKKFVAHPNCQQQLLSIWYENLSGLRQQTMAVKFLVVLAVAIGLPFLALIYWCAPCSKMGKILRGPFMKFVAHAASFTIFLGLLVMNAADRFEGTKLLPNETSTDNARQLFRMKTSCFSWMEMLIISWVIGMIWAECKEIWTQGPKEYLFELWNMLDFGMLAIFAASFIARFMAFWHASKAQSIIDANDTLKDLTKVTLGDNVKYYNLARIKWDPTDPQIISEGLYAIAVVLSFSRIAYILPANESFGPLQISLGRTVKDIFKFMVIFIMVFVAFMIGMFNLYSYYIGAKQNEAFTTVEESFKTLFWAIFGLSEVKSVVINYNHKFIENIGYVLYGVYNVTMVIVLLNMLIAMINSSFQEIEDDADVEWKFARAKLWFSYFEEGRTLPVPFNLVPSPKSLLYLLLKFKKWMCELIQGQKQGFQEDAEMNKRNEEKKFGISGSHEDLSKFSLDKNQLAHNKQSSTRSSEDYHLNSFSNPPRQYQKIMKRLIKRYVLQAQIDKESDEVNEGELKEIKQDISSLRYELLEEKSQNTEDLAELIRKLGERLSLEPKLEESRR
# Chain of Short transient receptor potential channel 4 (Mus musculus) (Q9QUQ5 whole entry, looked up): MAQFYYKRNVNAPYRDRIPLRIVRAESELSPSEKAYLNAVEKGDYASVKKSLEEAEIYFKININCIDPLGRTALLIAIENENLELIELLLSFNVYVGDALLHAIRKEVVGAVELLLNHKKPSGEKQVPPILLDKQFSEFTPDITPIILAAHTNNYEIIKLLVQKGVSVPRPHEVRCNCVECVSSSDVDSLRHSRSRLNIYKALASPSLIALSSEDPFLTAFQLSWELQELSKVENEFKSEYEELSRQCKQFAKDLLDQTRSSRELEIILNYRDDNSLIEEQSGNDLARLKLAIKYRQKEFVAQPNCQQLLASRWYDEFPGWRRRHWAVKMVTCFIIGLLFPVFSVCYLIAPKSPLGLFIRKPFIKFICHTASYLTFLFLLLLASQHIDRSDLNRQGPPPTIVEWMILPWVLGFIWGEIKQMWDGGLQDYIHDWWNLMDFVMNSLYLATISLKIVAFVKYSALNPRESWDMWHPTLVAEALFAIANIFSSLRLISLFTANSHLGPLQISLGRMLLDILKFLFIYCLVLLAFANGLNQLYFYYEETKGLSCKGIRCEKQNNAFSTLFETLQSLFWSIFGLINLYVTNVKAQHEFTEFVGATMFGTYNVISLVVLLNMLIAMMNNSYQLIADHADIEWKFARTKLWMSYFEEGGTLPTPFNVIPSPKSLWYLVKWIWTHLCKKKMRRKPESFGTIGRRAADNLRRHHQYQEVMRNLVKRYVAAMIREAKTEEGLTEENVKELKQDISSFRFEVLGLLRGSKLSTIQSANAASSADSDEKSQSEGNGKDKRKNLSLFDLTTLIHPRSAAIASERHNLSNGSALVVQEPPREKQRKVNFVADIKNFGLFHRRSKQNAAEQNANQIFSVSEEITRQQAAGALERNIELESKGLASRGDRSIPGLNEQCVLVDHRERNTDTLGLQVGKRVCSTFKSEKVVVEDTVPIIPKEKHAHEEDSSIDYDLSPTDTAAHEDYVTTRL
smiles,measurement,setting,value
CCCCN(CC)CCNC(=O)Cn1cc2c(n1)-c1c(oc(C(=O)N3CCCC3)c1C)CC2,activation,[1],65% (active)
same,outcome,[2],inactive
same,outcome,[3],inactive
same,outcome,[4],inactive
same,outcome,[5],inactive
same,outcome,[6],inactive
same,outcome,[7],inactive
same,outcome,[8],inactive
same,outcome,[9],inactive
same,activation,[10],34% (active)
same,outcome,[11],inactive
same,activation,[12],18.6% (active)
same,outcome,[13],inactive
same,outcome,[14],inactive
same,outcome,[15],inactive
same,outcome,[16],inactive
COC(=O)NCC(c1ccc2c(c1)OCO2)N1CCN(c2ccc(OC)cc2)CC1 (stereo not given),activation,[1],85% (active)
same,outcome,[2],inactive
same,outcome,[3],inactive
same,outcome,[4],inactive
same,outcome,[5],inactive
same,outcome,[6],inactive
same,outcome,[7],inactive
same,outcome,[8],inactive
same,outcome,[9],inactive
same,outcome,[10],inactive
same,outcome,[11],inactive
same,outcome,[12],inactive
same,outcome,[13],inactive
same,outcome,[14],inactive
same,outcome,[15],inactive
same,outcome,[16],inactive
CCOc1ccccc1N(CC(=O)N1CCOCC1)S(=O)(=O)c1ccc(SC)cc1,activation,[1],164% (active)
same,outcome,[2],inactive
same,outcome,[3],inactive
same,outcome,[4],inactive
same,outcome,[5],inactive
same,outcome,[6],inactive
same,outcome,[7],inactive
same,outcome,[8],inactive
same,outcome,[9],inactive
same,activation,[10],89% (active)
same,outcome,[11],inactive
same,activation,[12],134% (active)
same,outcome,[13],inactive
same,outcome,[14],inactive
same,activation,[15],111% (active)
same,outcome,[16],inactive
CN(C)CCCN(C(=O)c1ccc(S(=O)(=O)N2CCc3ccccc3C2)cc1)c1nc2ccc(F)cc2s1,outcome,[1],inactive
same,outcome,[2],inactive
same,outcome,[3],inactive
same,outcome,[4],inactive
same,outcome,[5],inactive
same,outcome,[6],inactive
same,outcome,[7],inactive
same,outcome,[8],inactive
same,outcome,[9],inactive
same,outcome,[10],inactive
same,outcome,[11],inactive
same,outcome,[12],inactive
same,outcome,[13],inactive
same,outcome,[14],inactive
same,outcome,[15],inactive
same,outcome,[16],inactive
CCN1CCN(c2ccc(S(=O)(=O)N3CCOCC3)cc2NC(=O)c2ccccc2SC)CC1,activation,[1],316% (active)
same,activation,[2],110% (active)
same,outcome,[3],inactive
same,outcome,[4],inactive
same,outcome,[5],inactive
same,outcome,[6],inactive
same,outcome,[7],inactive
same,outcome,[8],inactive
same,outcome,[9],inactive
same,outcome,[10],inactive
same,outcome,[11],inactive
same,activation,[12],81.4% (active)
same,outcome,[13],inactive
same,outcome,[14],inactive
same,outcome,[15],inactive
same,outcome,[16],inactive
CCCCN(CC)CCNC(=O)c1ccc2c(Cl)c3c(nc2c1)CCC3,activation,[1],166% (active)
same,activation,[2],142% (active)
same,outcome,[3],inactive
same,outcome,[4],inactive
same,outcome,[5],inactive
same,outcome,[6],inactive
same,outcome,[7],inactive
same,outcome,[8],inactive
same,outcome,[9],inactive
same,outcome,[10],inactive
same,outcome,[11],inactive
same,activation,[12],92.3% (active)
same,outcome,[13],inactive
same,outcome,[14],inactive
same,outcome,[15],inactive
same,outcome,[16],inactive
NCCCNC(=O)c1cc2ccccc2[nH]1,activation,[1],220% (active)
same,outcome,[2],inactive
same,outcome,[3],inactive
same,outcome,[4],inactive
same,outcome,[5],inactive
same,outcome,[6],inactive
same,outcome,[7],inactive
same,outcome,[8],inactive
same,outcome,[9],inactive
same,outcome,[10],inactive
same,outcome,[11],inactive
same,activation,[12],6.83% (active)
same,outcome,[13],inactive
same,outcome,[14],inactive
same,outcome,[15],inactive
same,outcome,[16],inactive
CC1CC(C)CN(CCCNS(=O)(=O)c2cc(Br)cc3c2N(C(=O)C2CC2)CC3)C1 (stereo not given),activation,[1],139% (active)
same,activation,[2],114% (active)
same,outcome,[3],inactive
same,outcome,[4],inactive
same,outcome,[5],inactive
same,outcome,[6],inactive
same,outcome,[7],inactive
same,outcome,[8],inactive
same,outcome,[9],inactive
same,activation,[10],30% (active)
same,outcome,[11],inactive
same,activation,[12],64.6% (active)
same,outcome,[13],inactive
same,outcome,[14],inactive
same,outcome,[15],inactive
same,outcome,[16],inactive
COCCCn1c(N)c(-c2nc3ccccc3n2C)c2nc3ccccc3nc21,outcome,[1],inactive
same,outcome,[2],inactive
same,outcome,[3],inactive
same,outcome,[4],inactive
same,outcome,[5],inactive
same,outcome,[6],inactive
same,outcome,[7],inactive
same,outcome,[8],inactive
same,outcome,[9],inactive
same,activation,[10],137% (active)
same,outcome,[11],inactive
same,activation,[12],27.5% (active)
same,outcome,[13],inactive
same,outcome,[14],inactive
same,activation,[15],16.7% (active)
same,outcome,[16],inactive
O=C(COc1cc(Cl)c(Cl)cc1Cl)NCCc1ccccn1,activation,[1],60% (active)
same,outcome,[2],inactive
same,outcome,[3],inactive
same,outcome,[4],inactive
same,outcome,[5],inactive
same,outcome,[6],inactive
same,outcome,[7],inactive
same,outcome,[8],inactive
same,outcome,[9],inactive
same,activation,[10],53.5% (active)
same,outcome,[11],inactive
same,activation,[12],12.5% (active)
same,outcome,[13],inactive
same,outcome,[14],inactive
same,outcome,[15],inactive
same,outcome,[16],inactive
COc1ccc(C(CNC(=O)c2ccccc2SC)N(C)C)cc1 (stereo not given),activation,[1],99% (active)
same,outcome,[2],inactive
same,outcome,[3],inactive
same,outcome,[4],inactive
same,outcome,[5],inactive
same,outcome,[6],inactive
same,outcome,[7],inactive
same,outcome,[8],inactive
same,outcome,[9],inactive
same,activation,[10],56% (active)
same,outcome,[11],inactive
same,outcome,[12],inactive
same,outcome,[13],inactive
same,outcome,[14],inactive
same,outcome,[15],inactive
same,outcome,[16],inactive
Cc1ccc(C(=O)NNC(=S)NC(=O)COc2ccccc2)cc1,activation,[1],171% (active)
same,outcome,[2],inactive
same,outcome,[3],inactive
same,outcome,[4],inactive
same,outcome,[5],inactive
same,outcome,[6],inactive
same,outcome,[7],inactive
same,outcome,[8],inactive
same,outcome,[9],inactive
same,outcome,[10],inactive
same,outcome,[11],inactive
same,activation,[12],112% (active)
same,outcome,[13],inactive
same,outcome,[14],inactive
same,outcome,[15],inactive
same,outcome,[16],inactive
CCN1CCCC1CNC(=O)c1cc2c(OC)cccc2[nH]1 (stereo not given),activation,[1],136% (active)
same,outcome,[2],inactive
same,outcome,[3],inactive
same,outcome,[4],inactive
same,outcome,[5],inactive
same,outcome,[6],inactive
same,outcome,[7],inactive
same,outcome,[8],inactive
same,outcome,[9],inactive
same,activation,[10],36.5% (active)
same,outcome,[11],inactive
same,outcome,[12],inactive
same,outcome,[13],inactive
same,outcome,[14],inactive
same,outcome,[15],inactive
same,outcome,[16],inactive
Cc1noc(C)c1S(=O)(=O)N1CCC(C(=O)NCCCN2CC(C)CC(C)C2)CC1 (stereo not given),activation,[1],99% (active)
same,activation,[2],75% (active)
same,outcome,[3],inactive
same,outcome,[4],inactive
same,outcome,[5],inactive
same,outcome,[6],inactive
same,outcome,[7],inactive
same,outcome,[8],inactive
same,outcome,[9],inactive
same,outcome,[10],inactive
same,outcome,[11],inactive
same,activation,[12],28.5% (active)
same,outcome,[13],inactive
same,outcome,[14],inactive
same,outcome,[15],inactive
same,outcome,[16],inactive
N=c1n(Cc2ccccc2)c2ccccc2n1CC(O)COc1ccccc1 (stereo not given),outcome,[1],inactive
same,outcome,[2],inactive
same,outcome,[3],inactive
same,outcome,[4],inactive
same,outcome,[5],inactive
same,outcome,[6],inactive
same,outcome,[7],inactive
same,outcome,[8],inactive
same,outcome,[9],inactive
same,activation,[10],54% (active)
same,outcome,[11],inactive
same,outcome,[12],inactive
same,outcome,[13],inactive
same,outcome,[14],inactive
same,outcome,[15],inactive
same,outcome,[16],inactive

# Source: PubChem BioAssay
